Compounds with a hit are over-represented: about 2.3% of the library has one in this group of screens.
IkB sig inh: IkB pathway inhibition in ABC-DLBCL cells; 110,000 compounds, 0.04% hits; Potency, µM (doses to about 57.1 µM), for the others: at the highest dose IkBa stabilization activation; ABC-DLBCL IkBa-CBG/CBR dual luciferase ratio, 4 h; response scale: scaled: untreated 0%, proteasome inhibitor 100%; active means well fitted curve in the direction sought with a large enough effect in the signal ratio, not every such curve was filed as active; inconclusive means small, poorly fitted or top-dose-only effect, or a change in a side signal; the % refers to the signal ratio;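 further: the direction sought is a rising ratio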
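In this assay, an IκBα–CBG68 fusion accumulates when IKK-driven degradation is blocked; native CBR normalizes for cell number. OCI-Ly3 cells were treated 4 h with compound and doxycycline, then green and red light read after Chroma-Glo addition.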
p53ts 32C kill: p53ts cell cytotoxicity, permissive temperature | H1299-p53A138V at 32C, ATP luminescence viability, 24 h | Potency, µM (doses to about 46.1 µM), without a hit: at the top dose activity change, negative = cytotoxicity, usual class: cytotoxic | 130,000 compounds, 0.93% hits;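 further: 0% = DMSO and -100% = full killing by reference compound; nearly all actives have a fitted effect of over 55% in size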
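ATP-content luminescence (ATPlite) read-out after 24 h compound exposure at 32C in H1299-p53A138V cells (600/well). Tested up to 46 uM. Normalized to DMSO (0%) and 100 uM tamoxifen (100% killing); Hill-fit AC50.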
ERK AVP inh: blocks ERK signaling stimulated by vasopressin; HEK293-V1b, vasopressin-stimulated pERK AlphaScreen; Potency, µM (doses to about 57.5 µM), for inactives: at the highest dose activity, negative = inhibition, most hits filed as inhibitors; 72,000 compounds, 0.99% hits; further: on the % scale 0 is the no-effect control and ±100 the full control effect; nearly all actives have a fitted effect of over 55% in size
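HEK293 cells stably expressing V1b receptor, preincubated 30 min at 37 °C with compound, then stimulated 5 min with 25 nM vasopressin. Phospho-ERK by AlphaScreen SureFire after 5 h RT; normalized to DMSO and vasopressin; AC50 by Hill fit.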
p53ts 39C tox: cytotoxicity in p53ts cells at nonpermissive temperature; 130,000 compounds, 1.5% hits; AID 902; H1299-p53A138V viability at 39C, ATP luminescence, 24 h; Potency, µM (titrated, usually from 46.1 µM), for the others: at the highest dose activity change, negative = cell killing, hits mostly cytotoxic; further: on the % scale 0 is the no-effect control and ±100 the full control effect; nearly all actives have a fitted effect of over 55% in size
Imprint erasure: genomic imprint erasure induction; AID 1948; mouse ES Peg3-LacZ reporter, beta-gal luminescence, 40 h; 110,000 compounds, 0.02% hits; Potency, µM (top dose mostly 60.7 µM), inactives show at the top dose activity change, positive = activation, actives largely listed as activators
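Imprint erasure is scored as LacZ activity from the silenced maternal Peg3 allele in feeder-free female ES cells cultured 40 h with LIF. Luminescence is normalized to in-plate negative controls and fitted to the Hill equation.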
Numbers without * were called inactive; ? = inconclusive; · = no result given; [ ] = dose if it differs, or a comment. Unless noted, the call rests on the fitted dose curve; in most records, active means well fitted curve in the direction sought with a large enough effect; inconclusive means small, poorly fitted or top-dose-only effect, or another doubt; inactive means no such curve, though single readings can be large; an effect the other way counts as inactive or inconclusive. Potency means the concentration at half of the fitted maximal effect.

SMILES | IkB sig inh | p53ts 32C kill | ERK AVP inh | p53ts 39C tox | Imprint erasure
Cc1nc(-n2nc(C)c(Cc3ccccc3Cl)c2C)sc1C(=O)N1CCCCC1C (stereo not drawn) | ? | -6% | · | 13% | -16%[10.9 µM]
CCN(CC)CCCC(C)Nc1c2ccc(Cl)cc2nc2ccc(OC)cc12 (stereo not drawn) | · | 5µM* | 17% | 10µM* | -38%
Cc1ccccc1-c1cncnc1NCc1cccs1 | 0%[11.4 µM] | 7% | 25µM* | -4% | -8%
O=S(=O)(Nc1ccc(Cl)cc1Cl)c1cc(Cl)ccc1Cl | · | 2% | · | -26% | ·
Nc1nc(Nc2ccccc2)nc2c1ncn2[C@@H]1O[C@@H](CO)[C@H](O)[C@@H]1O | ? | -14% | 2% | -15% | ·
N#Cc1ccc(CN2CCCC3(CCN(C(=O)c4cnccn4)CC3)C2)cc1 | 1%[11.4 µM] | -12% | 15% | 9% | ·
CCOC(=O)c1ccc(NC(=O)c2cc3ccccc3o2)cc1 | ? | -24% | 32µM* | -24% | -48%
O=C(/C=C/c1ccc2c(c1)OCO2)c1cccs1 | · | 16µM* | 45% | 20µM* | -46%
O=S1(=O)N[C@H]2CC[C@@H]3NS(=O)(=O)N[C@H]4CC[C@H](N1)N4S(=O)(=O)N23 | 0%[11.4 µM] | -1%[9.22 µM] | -25%[11.5 µM] | 6%[9.22 µM] | 6%[10.9 µM]
Cc1ccc(Cl)cc1-n1ncc2c(N3CCN(Cc4ccccc4)CC3)ncnc21 | ? | 16µM* | · | 20µM* | -15%[10.9 µM]
Cc1ccc(C)c(Nc2nn3c(=O)c4ccc(C(=O)NCc5cccs5)cc4nc3s2)c1 | ? | 16µM* | · | ? | -5%[10.9 µM]
N#CCCn1c(=O)c(-c2ccc(F)cc2)nc2cnc(N3CCOCC3)nc21 | -1%[11.4 µM] | 0% | -5% | -10% | 1%
Cc1cc(C)cc(NC(=O)Nc2ccc3nc(N4CCN(C)CC4)cc(C)c3c2)c1 | -6% | 3% | · | 13µM* | 10%[10.9 µM]
Cc1ccc2nc3sc(C(=O)N4CCOCC4)c(N)c3cc2c1 | ? | 6.3µM* | 25% | 6.3µM* | -34%
NC(N)=N[C@H](CCC(=O)O)C(=O)O | -2% | 13% | -3% | 6% | ·
CCCCCCCCCCCCCCCCCC(=O)NCCc1ccc(O)c(O)c1 | · | 13% | -9% | -9% | 0%
Cc1ccc(C2=Nc3ccccc3N(CC(=O)NCc3ccc(F)cc3)C(=O)C2)cc1C | -3% | -14% | · | 10µM* | -14%[10.9 µM]
Cc1nc2cnc(N(C)C)nc2n(C)c1=O | 0%[11.4 µM] | 9% | 16µM* | 7% | ·
CN(C)c1ccc(C(=C2C=CC(=[N+](C)C)C=C2)c2ccccc2)cc1 | ? | 10%[9.22 µM] | 13µM* | ? | -28%[10.9 µM]
C[C@@H](CN1CCC(Cc2ccccc2)CC1)[C@H](O)c1ccc(O)cc1 | -1% | -21% | ? | 10% | ·
CCN1CCN(c2cc(C)c3cc(NC(=O)Cc4ccc(OC)c(OC)c4)ccc3n2)CC1 | 0% | -7% | ? | -9% | -17%
CC1Cc2ccccc2N1S(=O)(=O)c1cccc2nsnc12 (stereo not drawn) | 2% | 19% | 16µM* | 17% | -19%
CCCc1nn2cc(-c3ccc(C)c(C)c3)nc2s1 | ? | 7.9µM* | · | 7.9µM* | -46%[10.9 µM]
CCCN1C(=O)C(Cc2nc3ccccc3c(=O)n2CC)c2cc(Br)ccc21 (stereo not drawn) | ? | 17% | · | 10µM* | -26%[10.9 µM]
C[C@H](Cc1ccc(O)c(O)c1)[C@@H](C)Cc1ccc(O)c(O)c1 | 6%[11.4 µM] | ? | ? | 20µM* | 17%
SMILES | IkB sig inh | p53ts 32C kill | ERK AVP inh | p53ts 39C tox | Imprint erasure
O=C(O)c1cccc(C[C@H](Br)C(=O)O)c1 | 0%[11.4 µM] | 3%[9.22 µM] | -5%[11.5 µM] | 11%[9.22 µM] | 2%[10.9 µM]
O=C(Nc1ccc(N2CCCCC2)c(C(=O)O)c1)c1ccco1 | -1% | 3% | -16% | 7% | 7%
CCc1nnc(NC(=O)c2ccc(S(=O)(=O)N(CC)Cc3ccccc3)cc2)o1 | 14% | -16% | 5% | ? | -21%
O=C(Nc1ccccc1F)c1nc(S(=O)(=O)Cc2ccccc2F)ncc1Cl | ? | ? | · | 4µM* | -36%[10.9 µM]
Cc1ccc(C2=CC(c3ccccc3F)n3c(nc4ccccc43)N2)cc1C (stereo not drawn) | ? | ? | · | 13µM* | -15%[10.9 µM]
Cc1ccc2nc(-c3cccnc3)c(Nc3ccc(C(C)C)cc3)n2c1 | 3% | 3% | · | -13% | -8%[10.9 µM]
O=c1c(-c2cccs2)nc2cnc(N3CCNCC3)nc2n1Cc1cccs1 | -3%[11.4 µM] | ? | -7% | ? | -55%
CN(C)c1ccc(-c2nc3ccccc3n2C)cc1 | ? | 1.6µM* | -25% | 0.79µM* | -92%
Cc1cc(C)cc(NC(=O)Cn2c(=O)n(CC(=O)NCCc3ccccc3)c(=O)c3ccccc32)c1 | ? | ? | · | 20µM* | -9%[10.9 µM]
CCN(CC)CCCNC(=O)c1cc2c(-c3ccc(Cl)cc3)nn(C)c2s1 | ? | -4% | ? | -19% | -33%
O=C(Nc1ccc(NC(=O)C2CCCCC2)cn1)c1ccco1 | 0% | 4µM* | -17% | 5µM* | -65%
CC(=O)N1CCN(c2ccc(NCc3ccc4c(c3)OCO4)cc2)CC1 | 1% | 3% | -18% | 12% | -5%
Cc1noc(NC(=O)Nc2ccccc2F)c1C#N | 7%[11.4 µM] | -1%[9.22 µM] | 6%[11.5 µM] | 2%[9.22 µM] | -20%[10.9 µM]
CCOc1ccc(-c2nc(SCC(=O)Nc3ccc4c(c3)OCCO4)c(-c3ccc(F)cc3)[nH]2)cc1 | ? | -29% | · | 16µM* | -12%[10.9 µM]
CN1CCN(CCc2ccc(Cl)c(Cl)c2)CC1 | 0% | -17% | 15% | -26% | -24%
O[C@@H](C1=C/C(=C\c2ccncc2)c2ccccc21)c1ccncc1 | ? | -8%[9.22 µM] | -14%[11.5 µM] | -18%[9.22 µM] | -1%[10.9 µM]
O=C(c1cc(-c2ccccc2)nc2ccccc12)N1CCN(c2ccccn2)CC1 | ? | -13% | ? | -15% | -25%
CC(=O)OC[C@@H]1O[C@@H](Oc2cc(OC(C)=O)c3c(=O)cc(-c4ccc(OC(C)=O)c(OC(C)=O)c4)oc3c2)[C@H](OC(C)=O)[C@H](OC(C)=O)[C@@H]1OC(C)=O | 9%[11.4 µM] | · | · | · | ·
CC(C)[C@@H](C)/C=C\[C@@H](C)[C@@H]1CC[C@H]2C3=CC=C4C[C@@H](O)CC[C@]4(C)[C@H]3CC[C@]21C | -1%[11.4 µM] | -1%[9.22 µM] | 9%[11.5 µM] | 6%[9.22 µM] | 4%[10.9 µM]
COc1cccc(C(=O)Nc2ccc(C)cc2)c1 | ? | 16µM* | 1% | 16µM* | -82%
Nc1ccc(CCNc2ncnc3c2ncn3[C@@H]2O[C@@H](CO)[C@H](O)[C@@H]2O)cc1 | ? | 16% | ? | 11% | ·
Cc1cc(C(=O)CN2C(=O)c3ccccc3S2(=O)=O)c(C)n1CC1CCCO1 (stereo not drawn) | 0% | 2.5µM* | -9% | 1µM* | -91%
COc1cc(C(=O)Nc2ccc3oc(-c4ccccc4)nc3c2)cc(OC)c1OC | ? | ? | · | 13µM* | -5%[10.9 µM]
O=C(Nc1ccc2nc(-c3cccnc3)[nH]c2c1)c1ccco1 | 4% | ? | -14% | -28% | -6%
Clc1cccc(-c2nnc(-c3ccccc3)o2)c1 | ? | 10µM* | 19% | 13µM* | -83%
